# Activity calls are given as the source filed them. Where a call stands in place of a potency, no number is given. The call rests on the fitted dose curve; in most records, active means well fitted curve in the direction sought with a large enough effect in the repeat runs; inconclusive means weak or mixed curves; inactive means flat fitted curve, though single readings scatter.
# Assay: qHTS assay to test for compound auto fluorescence at 460 nm (blue) in HEK293 cells (AID 720678)
# Settings: blue autofluorescence 405/460 nm; series mostly up to 91.3 µM
# Procedure, shortened: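 Triamterene serves as the blue fluorophore standard. Compound signal at 405/460 nm is read in HEK293 wells (2,000 cells, 10% dialyzed FBS) after overnight treatment at 37C.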
row,SMILES,Potency
1,Cc1cc(O)c(C(C)(C)C)cc1C(C)(C)C,inactive
2,C=CC(=O)OCCn1c(=O)n(CCOC(=O)C=C)c(=O)n(CCOC(=O)C=C)c1=O,inactive
3,CCCCCCCCCCn1cc[n+](CCCCCCCCCC)c1C,inactive
4,O=C(Nc1ccc(Oc2ccc(Cl)cc2)c(Cl)c1)c1cc(I)cc(I)c1O,inactive
5,CN1CCN(CCC(=O)N2c3ccccc3Sc3ccc(C(F)(F)F)cc32)CC1,inactive
6,CCCCN1CCCC[C@H]1C(=O)Nc1c(C)cccc1C,inactive
7,CCCC/C=C/CCCCO,inactive
8,O=C(OCC(COC(=O)c1ccccc1)(COC(=O)c1ccccc1)COC(=O)c1ccccc1)c1ccccc1,inactive
9,O=S1(=O)CC(Cl)(Cl)C(Cl)(Cl)C1,inactive
10,N#CSc1ccc(N)c([N+](=O)[O-])c1,inactive
11,C=C(C)C(=O)OCC[N+](C)(C)C,inactive
12,Cc1ccc(-n2nc(C(C)(C)C)cc2NC(=O)Nc2ccc(OCCN3CCOCC3)c3ccccc23)cc1,inactive
13,CCCCCCCC[N+](CCCCCCCC)(CCCCCCCC)CCCCCCCC,inactive
14,[O-][n+]1ccccc1SSc1cccc[n+]1[O-],inactive
15,Oc1cccc(-c2c3nc(c(-c4cccc(O)c4)c4ccc([nH]4)c(-c4cccc(O)c4)c4nc(c(-c5cccc(O)c5)c5ccc2[nH]5)CC4)C=C3)c1,inactive
16,Cc1cccc(S(=O)(=O)O)c1C,inactive

row,SMILES,Potency
1,CCCCCCCCS(=O)C(C)Cc1ccc2c(c1)OCO2 (stereo not drawn),inactive
2,CCOC(=O)/C=C(C)/C=C/C=C(C)/C=C/c1c(C)cc(OC)c(C)c1C,inactive
3,CC(NN)c1ccccc1 (stereo not drawn),inactive
4,CCCCC(CC)COC(=O)c1ccccc1C(=O)O (stereo not drawn),inactive
5,CCCCc1oc2ccc(NS(C)(=O)=O)cc2c1C(=O)c1ccc(OCCCN(CCCC)CCCC)cc1,inactive
6,CCCCCOC(=O)CCCC,inactive
7,NNc1nc(-c2ccc(N)cc2)cs1,inactive
8,CCc1cc(Cc2cc(CC)cc(C(C)(C)C)c2O)c(O)c(C(C)(C)C)c1,inactive
9,CCCCCCCCCCC=O,inactive
10,CCCCC(CC)CN=C(N)NC(N)=NCCCCCCN=C(N)NC(N)=NCC(CC)CCCC (stereo not drawn),inactive
11,O=C(c1ccc(O)cc1O)c1ccc(O)cc1O,inactive
12,CCOC(=O)O[C@]1(C(=O)OCCl)CC[C@H]2[C@@H]3CCC4=CC(=O)C=C[C@]4(C)[C@H]3[C@@H](O)C[C@@]21C,inactive
13,Clc1ccc2cc3ccccc3cc2c1,inactive
14,C1CCCC1,inactive
15,CCCCC(CC)COP(=O)(O)OCC(CC)CCCC (stereo not drawn),inactive

# Assay: qHTS assay to test for compound auto fluorescence at 590 nm (red) in HEK293 cells (AID 720679)
# Settings: red autofluorescence 540/590 nm; series mostly up to 91.3 µM
# Procedure, shortened: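 We plated HEK293 cells in 10% dialyzed FBS medium, let them adhere for 4-5 hr, then added 23 nL compound. Overnight at 37C and 5% CO2 preceded fluorescence measurement at 540/590nm.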
row,SMILES,Potency
1,Cc1cc(O)c(C(C)(C)C)cc1C(C)(C)C,inactive
2,C=CC(=O)OCCn1c(=O)n(CCOC(=O)C=C)c(=O)n(CCOC(=O)C=C)c1=O,inactive
3,CCCCCCCCCCn1cc[n+](CCCCCCCCCC)c1C,inactive
4,O=C(Nc1ccc(Oc2ccc(Cl)cc2)c(Cl)c1)c1cc(I)cc(I)c1O,inactive
5,CN1CCN(CCC(=O)N2c3ccccc3Sc3ccc(C(F)(F)F)cc32)CC1,inactive
6,Oc1ccc(Cl)cc1Sc1cc(Cl)ccc1O,inactive
7,CCCCN1CCCC[C@H]1C(=O)Nc1c(C)cccc1C,inactive
8,CCCC/C=C/CCCCO,inactive
9,O=C(OCC(COC(=O)c1ccccc1)(COC(=O)c1ccccc1)COC(=O)c1ccccc1)c1ccccc1,inactive
10,O=S1(=O)CC(Cl)(Cl)C(Cl)(Cl)C1,inactive
11,N#CSc1ccc(N)c([N+](=O)[O-])c1,inactive
12,C=C(C)C(=O)OCC[N+](C)(C)C,inactive
13,CC1=NC(C)OC1C (stereo not drawn),inactive
14,Cc1ccc(-n2nc(C(C)(C)C)cc2NC(=O)Nc2ccc(OCCN3CCOCC3)c3ccccc23)cc1,inactive
15,CCCCCCCC[N+](CCCCCCCC)(CCCCCCCC)CCCCCCCC,inactive
16,CCCCCCOC(=O)c1ccc(O)cc1,inactive
17,[O-][n+]1ccccc1SSc1cccc[n+]1[O-],inactive
18,CCCCCCCCCCCCCCCCCC[N+](C)(C)Cc1ccccc1,inactive
19,CCCC(C)c1ccccc1O (stereo not drawn),inactive

row,SMILES,Potency
1,CCCCCCCCCCCCCC[P+](CCCC)(CCCC)CCCC (tested in a mixture with another compound),inactive
2,Oc1cccc(-c2c3nc(c(-c4cccc(O)c4)c4ccc([nH]4)c(-c4cccc(O)c4)c4nc(c(-c5cccc(O)c5)c5ccc2[nH]5)CC4)C=C3)c1,inactive
3,CCCCCCCCS(=O)C(C)Cc1ccc2c(c1)OCO2 (stereo not drawn),inactive
4,CCOC(=O)/C=C(C)/C=C/C=C(C)/C=C/c1c(C)cc(OC)c(C)c1C,inactive
5,CC(NN)c1ccccc1 (stereo not drawn),inactive
6,CCCCC(CC)COC(=O)c1ccccc1C(=O)O (stereo not drawn),inactive
7,CCCCc1oc2ccc(NS(C)(=O)=O)cc2c1C(=O)c1ccc(OCCCN(CCCC)CCCC)cc1,inactive
8,CCCCCOC(=O)CCCC,inactive
9,NNc1nc(-c2ccc(N)cc2)cs1,inactive
10,CCc1cc(Cc2cc(CC)cc(C(C)(C)C)c2O)c(O)c(C(C)(C)C)c1,inactive
11,CCCCCCCCCCC=O,inactive
12,CCCCC(CC)CN=C(N)NC(N)=NCCCCCCN=C(N)NC(N)=NCC(CC)CCCC (stereo not drawn),inactive
13,O=C(c1ccc(O)cc1O)c1ccc(O)cc1O,inactive
14,CCOC(=O)O[C@]1(C(=O)OCCl)CC[C@H]2[C@@H]3CCC4=CC(=O)C=C[C@]4(C)[C@H]3[C@@H](O)C[C@@]21C,inactive
15,Clc1ccc2cc3ccccc3cc2c1,inactive
16,C1CCCC1,inactive
17,CCCCC(CC)COP(=O)(O)OCC(CC)CCCC (stereo not drawn),inactive
18,C[n+]1cc2c3c(ccc2c2ccc4cc5c(cc4c21)OCO5)OCO3,inactive

# From PubChem BioAssay (Tox21)
